Compounds without any hit were thinned out: in the full panel of roughly 83,000, 20% have a hit.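 96-well plates, one dose, 48 hours. Percent growth reported; active if below 10.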 Values without a mark were called inactive. The source made the active and inactive calls.

Drawing on PubChem BioAssay (NCI), this text covers growth for seven compounds.

Among the test systems are DU-145 prostate; K-562 leukemia; MALME-3M melanoma; MDA-MB-231 breast; RXF 393 renal; SF-268 CNS; SF-295 CNS; SF-539 CNS; UACC-257 melanoma; M14 melanoma; HCT-15 colon; HT29 colon; SNB-75 CNS; SNB-19 CNS; U251 CNS; PC-3 prostate; SK-MEL-5 melanoma; UACC-62 melanoma; SK-MEL-28 melanoma; LOX IMVI melanoma.
Common to all, as to test: NCI-60 one-dose screen, 48 h (100 = growth as untreated, 0 = no growth, -100 = all killed)
Common to all, as to settings: 10 µM unless noted

Turning to `NC(=O)c1cc(I)ccc1NC(=O)/C=C/c1ccccc1`, the growth in the experiment with DU-145 prostate was -7.97% (active); with K-562 leukemia, 1.5% (active); in the experiment with MALME-3M melanoma, 42.7%; with MDA-MB-231 breast, 31.6%; in the experiment on RXF 393 renal, 19.3%; with SF-268 CNS, 29.9%. The growth in the experiment on SF-295 CNS is -18.4% (active); in the experiment on SF-539 CNS, -22% (active); in the experiment with UACC-257 melanoma, 69.7%; in the experiment with M14 melanoma, 19.2%; with HCT-15 colon it was 24.5%; in the experiment with HT29 colon, 22.1%. Moreover, the growth is 30.1% in the experiment with SNB-75 CNS; 27.3% in the experiment with SNB-19 CNS; 21.8% in the experiment on U251 CNS; 15.4% in the experiment with PC-3 prostate; 24.5% with SK-MEL-5 melanoma; 64.9% with UACC-62 melanoma. Also, the growth in the experiment with SK-MEL-28 melanoma was 12%.
With `CC1=C([Se]CC(OC(=O)CC[Se]c2ccccc2)C(=O)NC(C)(C)C)C(=O)c2ccccc2C1=O` (configuration not stated), the growth is -94.8% (active) in the experiment with DU-145 prostate; -11.3% (active) in the experiment on K-562 leukemia; -57.2% (active) in the experiment on MALME-3M melanoma; -41.7% (active) in the experiment on MDA-MB-231 breast; -87.5% (active) in the experiment with RXF 393 renal; -88.9% (active) with SF-268 CNS. The growth in the experiment with SF-295 CNS is -36.2% (active); in the experiment with SF-539 CNS, -99% (active); with UACC-257 melanoma it was -87.3% (active); in the experiment with M14 melanoma, -77.8% (active); in the experiment with HCT-15 colon it was 4.43% (active); in the experiment on HT29 colon it was 5.28% (active). Also, the growth in the experiment on SNB-75 CNS is -89.2% (active); in the experiment with SNB-19 CNS, -88.1% (active); in the experiment on U251 CNS, -36% (active); in the experiment with PC-3 prostate, -36% (active); with SK-MEL-5 melanoma, -97.4% (active); with UACC-62 melanoma it was -76.4% (active). Moreover, the results for the growth in the experiment on LOX IMVI melanoma and in the experiment with SK-MEL-28 melanoma were -0.738% (active) and -92.2% (active), respectively.
Consider `C=C(C)[C@@H]1CC[C@]2(C(=O)N3CCOCC3)CC[C@]3(C)[C@H](CC[C@@H]4[C@@]5(C)C/C(=C/c6ccncc6)C(=O)C(C)(C)[C@@H]5CC[C@]43C)[C@@H]12`, for which the growth in the experiment with DU-145 prostate was 77.9%; in the experiment on K-562 leukemia it was 38.6%; in the experiment on MALME-3M melanoma, 77.5%; with MDA-MB-231 breast, 78.6%; in the experiment with RXF 393 renal, 52.3%; with SF-268 CNS it was 66.3%. Also, the growth with SF-295 CNS is 85.9%; in the experiment with SF-539 CNS it was 78.5%; with UACC-257 melanoma, 53.7%; in the experiment on M14 melanoma, 75%; with HCT-15 colon it was 42.6%; in the experiment on HT29 colon, 33.8%. Moreover, the growth is 78.5% in the experiment with SNB-75 CNS; 76.9% with SNB-19 CNS; 55.7% in the experiment on U251 CNS; 25.2% with PC-3 prostate; 60.6% in the experiment with SK-MEL-5 melanoma; 43.1% in the experiment with UACC-62 melanoma. The results for the growth in the experiment on LOX IMVI melanoma and in the experiment on SK-MEL-28 melanoma were 60% and 74%, respectively.
For `CCC(C(=O)[C@@H](C)[C@@H](O)[C@H](C)[C@@H]1O[C@@H]([C@@H](CC)C(=O)ONC(=O)c2ccccc2)CC[C@@H]1C)[C@H]1O[C@]2(C=CC(=O)[C@]3(CC[C@@](C)([C@H]4CC[C@](O)(CC)[C@H](C)O4)O3)O2)[C@H](C)C[C@@H]1C` (some centres not stated), the growth with DU-145 prostate is -13% (active); with K-562 leukemia, -6.87% (active); with MALME-3M melanoma it was -24.7% (active); in the experiment on MDA-MB-231 breast, -53.2% (active); in the experiment with RXF 393 renal, -6.41% (active); in the experiment with SF-268 CNS, 28.4%. Besides, the growth was 1.07% (active) in the experiment on SF-295 CNS; -62.8% (active) in the experiment on SF-539 CNS; 32% in the experiment with UACC-257 melanoma; 21.1% with M14 melanoma; 13.7% in the experiment on HCT-15 colon; 20.6% in the experiment on HT29 colon. In addition, the growth was 27.6% with SNB-75 CNS; 21.1% with SNB-19 CNS; -19% (active) with U251 CNS; 8.93% (active) in the experiment on PC-3 prostate; -73.9% (active) in the experiment on SK-MEL-5 melanoma; -24.5% (active) in the experiment on UACC-62 melanoma. Besides, the growth is 4.55% (active) with LOX IMVI melanoma and 20.6% in the experiment on SK-MEL-28 melanoma.
As for `COc1ccc(C(C)=O)cc1S(=O)(=O)Nc1c(N)nc(SC)[nH]c1=O`, the growth in the experiment with DU-145 prostate is 107%; in the experiment on K-562 leukemia, 93%; in the experiment on MALME-3M melanoma it was 96.4%; in the experiment on MDA-MB-231 breast, 111%; in the experiment with RXF 393 renal, 107%; with SF-268 CNS, 96.1%. Also, the growth in the experiment with SF-295 CNS was 98.1%; in the experiment with SF-539 CNS, 108%; in the experiment with UACC-257 melanoma it was 103%; in the experiment on M14 melanoma, 94.8%; in the experiment on HCT-15 colon, 100%; with HT29 colon, 104%. The growth in the experiment with SNB-75 CNS was 98.2%; in the experiment with SNB-19 CNS it was 109%; in the experiment on U251 CNS, 111%; with PC-3 prostate, 104%; with SK-MEL-5 melanoma, 100%; in the experiment on UACC-62 melanoma it was 97.1%. The growth in the experiment with SK-MEL-28 melanoma was 109%.
As to `COc1cccc(/C=C2\COc3ccc(O)c(O)c3C2=O)c1`, the growth in the experiment with DU-145 prostate is 4.84% (active); in the experiment on K-562 leukemia, 11.7%; with MALME-3M melanoma, -26.3% (active); in the experiment on MDA-MB-231 breast, 0.944% (active); in the experiment with RXF 393 renal, -18.7% (active); in the experiment on SF-268 CNS, 5.27% (active). In addition, the growth is 79.1% in the experiment on SF-295 CNS; -54.7% (active) in the experiment with SF-539 CNS; 28.1% with UACC-257 melanoma; 26% in the experiment with M14 melanoma; 1.4% (active) with HCT-15 colon; 8.58% (active) in the experiment on HT29 colon. The growth in the experiment on SNB-75 CNS is 11.5%; with SNB-19 CNS, 35.4%; with U251 CNS, 3% (active); with PC-3 prostate, -10.5% (active); with SK-MEL-5 melanoma, 40.4%; in the experiment with UACC-62 melanoma, -6.3% (active). In the experiment on SK-MEL-28 melanoma, the growth was 32.1%.
`CCOC(=O)C1=C(N)Oc2c(sc3c(F)cccc23)C1c1ccc(O)cc1` (configuration not stated): the growth in the experiment on DU-145 prostate is 66.8%; in the experiment with K-562 leukemia, 12.6%; in the experiment with MALME-3M melanoma, 54.4%; with MDA-MB-231 breast, 36.9%; with RXF 393 renal, 46.1%; in the experiment with SF-268 CNS it was 37%. In addition, the growth with SF-295 CNS is 56.3%; with SF-539 CNS it was 42.5%; in the experiment on UACC-257 melanoma it was 49.8%; with M14 melanoma it was 22.9%; in the experiment with HCT-15 colon it was 24.2%; in the experiment with HT29 colon, 30.7%. Also, the growth in the experiment with SNB-75 CNS is 31.3%; with SNB-19 CNS, 48.9%; in the experiment on U251 CNS, 37.9%; in the experiment with PC-3 prostate, 26%; in the experiment with SK-MEL-5 melanoma it was 18%; with UACC-62 melanoma, 26.3%. Also, the growth with LOX IMVI melanoma is 36.4%; in the experiment with SK-MEL-28 melanoma, 46%.
